Assay results from PubChem BioAssay AID623870 (Broad Institute, 2012).
The whole screen tested about 390,000 compounds, of which about 2,600 (0.67%) were called active.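 How the source made its calls: active means mean inhibition of replicates at least 50% and at least half of replicates each reaching 50%; inconclusive means half or more replicates reach 50% but mean below 50%; inactive means the rest.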 Shown is part of a subset that was picked to be rich in actives.

molecular target: Transforming acidic coiled-coil-containing protein 3 (Homo sapiens) (UniProt Q9Y6A5); experiment: disruptors of ARNT/TACC3 protein interaction, primary screen, biochemical, AlphaScreen, single concentration (AID 623870); conditions: AlphaScreen His-ARNT PAS-B/GST-TACC3 binding, luminescence; at 9.99 µM; active compounds read high;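 further: 0% = complete ARNT plus TACC3 wells and 100% = ARNT alone without TACC3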

| Compound | inhibition |
| --- | --- |
| COc1ccccc1-n1c(O)c(C=NC2CC2)c(=O)[nH]c1=O | 4.19% (inactive) |
| CCc1nnc(NS(=O)(=O)c2ccc(N=Cc3c(O)n(-c4ccccc4)c(=O)[nH]c3=O)cc2)s1 | -4.6% (inactive) |
| O=C(Cc1ccccn1)N1CCCCN2[C@H](C1)[C@H](c1ccc(-c3ccccc3F)cc1)[C@@H]2CO | 10.9% (inactive) |
| Cc1cccc(-n2c(O)c(/C=N/N3CCOCC3)c(=O)[nH]c2=S)c1 | -0.608% (inactive) |
| O=C(N/N=C/c1c(O)n(C2CC2)c(=S)[nH]c1=O)c1ccccc1Cl | 68.5% (active) |
| CCOC(=O)[C@@H]1[C@@H]2NC(=O)N[C@@]1(C)Oc1ccccc12 | 1.64% (inactive) |
| CC(C)c1ccc(-n2c(O)c(/C=N/N3CCOCC3)c(=O)[nH]c2=S)cc1 | 6.63% (inactive) |
| CCC(C)n1c(O)c(/C=N/Nc2nc3c(c(=O)n(C)c(=O)n3C)n2C)c(=O)[nH]c1=S (stereo not given) | 65.4% (active) |
| OC[C@@H]1[C@H]2c3ccccc3NC[C@H]2N1Cc1cccnc1 | 5.28% (inactive) |
| COc1ccc(C#Cc2ccc([C@H]3[C@H](CO)N4CCCCN(C(=O)Cc5ccccc5)C[C@@H]34)cc2)cc1 | -4.42% (inactive) |
| CC/C(=N\NC(=O)c1ccccc1O)c1c(O)n(Cc2ccccc2)c(=O)[nH]c1=O | 6.78% (inactive) |
| O=C(N/N=C/c1c(O)n(Cc2ccccc2)c(=O)[nH]c1=O)c1ccccc1 | 70.1% (active) |
| CCCCC(=O)N/N=C/c1c(O)n(-c2ccccc2)c(=O)[nH]c1=O | 65.6% (active) |
| Cc1ccc2c(c1)=C/C(=C\c1c(O)[nH]c(=O)[nH]c1=O)C(=O)N=2 | 13.7% (inactive) |
| O=c1[nH]c(=S)n(C2CC2)c(O)c1/C=N/N1CCOCC1 | -0.873% (inactive) |
| O=C(O)[C@@H]1[C@@H](CO)[C@@H]2Cn3c(ccc(-c4ccccc4F)c3=O)[C@H]1N2C(=O)c1cccnc1 | 8.55% (inactive) |
| COc1ccc(-c2ccc([C@H]3[C@H](CO)N4CCCCN(C(=O)Cc5ccncc5)C[C@@H]34)cc2)cc1 | -8.67% (inactive) |
| O=C(N/N=C/c1c(O)n(C2CC2)c(=S)[nH]c1=O)c1ccccc1 | 62.7% (active) |
| COc1ccccc1N=Nc1c(O)[nH]c(=S)[nH]c1=O | -1.81% (inactive) |
| C/C=C/c1ccc([C@H]2[C@H](CO)N3CCCCN(C(=O)Cc4ccncc4)C[C@@H]23)cc1 | 1.93% (inactive) |
| O=c1[nH]c(=O)n(-c2ccc(F)cc2)c(O)c1C=NCCN1CCCCC1 | -1.3% (inactive) |
| O=c1[nH]c(=O)n(CCc2ccccc2)c(O)c1/C=N/N1CCOCC1 | 0.078% (inactive) |
| O=C1N=c2ccccc2=C/C1=C\c1c(O)[nH]c(=S)[nH]c1=O | 37% (active) |
| O=C(Cc1ccncc1)N1CCCCN2[C@@H](CO)[C@H](c3ccc(C#CC4(O)CCCC4)cc3)[C@@H]2C1 | -1.41% (inactive) |
| O=C(Cc1ccccc1)N1CCCCN2[C@H](C1)[C@H](c1ccc(C#CC3(O)CCCC3)cc1)[C@@H]2CO | -2.57% (inactive) |
| C[C@@H]1CN([C@H](C)CO)C(=O)CCCn2cc(nn2)CO[C@@H]1CN(C)C(=O)Oc1cccc2ccccc12 | -8.62% (inactive) |
| COC(=O)[C@@H]1[C@@H](CO)[C@@H]2Cn3c(ccc(C4=CCCCC4)c3=O)[C@H]1N2CC1CC1 | -4.97% (inactive) |
| COC(=O)[C@H]1[C@H](CO)[C@H]2Cn3c(ccc(-c4cccc(F)c4)c3=O)[C@@H]1N2Cc1ccccc1 | -0.694% (inactive) |
| O=C(Cc1ccccc1)N1CCCCN2[C@H](CO)[C@H](c3ccc(C#Cc4ccccc4)cc3)[C@H]2C1 | 3.71% (inactive) |
| COc1cccc(-c2ccc3n(c2=O)C[C@@H]2[C@@H](CO)[C@H](C(=O)O)[C@H]3N2C(=O)c2cnccn2)c1 | -0.13% (inactive) |
